A selection: hits, their analogues and other compounds. The true share with any hit is near 2%.
PfHsp40 rescue = rescue of yeast from PfHsp40 toxicity, primary screen, S. cerevisiae, ATP luminescence; 340,000 tested, 0.68% active; growth rescue, % at 12.5 µM; S. cerevisiae expressing PfHsp40, growth rescue; AID 504582, 2011; in the data active means growth rescue above about 28%, passing the limit was not always enough;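 further: yeast W303a lacking pdr1 and pdr3 grown in galactose medium; growth measured after three days at 30 °C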
PrPC surface inh = inhibitors of human cell surface prion protein PrPC, primary screen, cell-based, TR-FRET | AID 720596, 2013 | Major prion protein (Homo sapiens), P04156 | inhibition, % at 13.8 µM | 370,000 tested, 0.43% active | TR-FRET read-out; in the data active means inhibition above about 24%; further: 0% = median of the test wells and 100% = reference compound wells
Y pestis TopoI = Yersinia pestis topoisomerase I inhibitors, primary screen, biochemical, cleavage product accumulation, plate reader, single point; DNA topoisomerase I (Yersinia pestis CO92); Y. pestis Topo-I cleavage product accumulation; activity, % at 10 µM; 360,000 tested, 0.064% active; AID 504884, 2011; in the data active means activity above about 50%, passing the limit was not always enough
PrP 5UTR inh = inhibition of PrP 5' UTR reporter expression. AID 488862, 2010. cell-based PrP 5' UTR mRNA reporter, plate reader. 340,000 tested, 0.35% active. inhibition, % (concentration not given with the values); in the data active means inhibition above about 52%; further: 0 = median of the neutral control wells
BJeLR viability = MLPCN primary cell-based screen for lethality selective to Ras in HRASV12 cells; BJeLR (HRASV12) viability, CellTiter-Glo ATP luminescence, 48 h; inhibition, % (concentration not given with the values); 300,000 tested, 0.17% active; in the data active means inhibition above about 50%
CCHFV vOTU inh = CCHFV vOTU protease inhibitors, primary screen, biochemical, Pep-AMC substrate, fluorescence | 370,000 tested, 0.55% active | inhibition, % at 11.5 µM | Crimean-Congo hemorrhagic fever virus L polyprotein viral ovarian tumor (vOTU) protease …; in the data active means inhibition above about 30%; further: 0% = vehicle wells with enzyme and 100% = no enzyme wells
The depositor's hits bear a star; nt = no result shown.

SMILES	PfHsp40 rescue	PrPC surface inh	Y pestis TopoI	PrP 5UTR inh	BJeLR viability	CCHFV vOTU inh
O=C(O/N=C(\c1ccccc1)c1ccncc1)c1ccccc1Cl	116.1*	-6.3	22.1	-32.8	2.9	-8.6
CCOC(=O)[C@]12Cc3c(cc(OC)c(OC)c3OC)[C@H]1N(C1CCCCC1)C(=O)c1ccccc12	nt	31.7*	nt	nt	nt	-1.9
Cc1cc(C)nc(-n2nc(C)c(Sc3ccc(F)cc3)c2N)n1	88.5*	6.2	18.2	-98.1	1.4	-5.1
CCCC[C@H](C(=O)N(C)c1cccc(OC)c1)[C@@H](O)c1ccc(Cl)cc1	nt	-2.3	nt	nt	nt	16.5
CCCN(C(=O)Cc1nc(N)n[nH]1)C1(C(=O)Nc2ccccc2C)CCCCC1	0.0	7.5	5.6	-6.4	11.5	-4.5
Clc1ccc(CCNc2nc3ccccc3s2)cc1	217.4*	1.9	2.3	-22.3	-7.8	9.4
CN(C)c1ccc(N=Cc2nc(-c3ccccc3)oc2O)cc1	0.0	-4.7	-5.4	19.7	11.2	12.6
O=C(Cn1nnc(N2CCCCC2)n1)NN=Cc1ccccc1O	nt	11.2	nt	nt	nt	1.7
Cc1cc(Nc2ccc(OC(F)F)cc2)cc(=O)n1-c1ccc(OC(F)F)cc1	nt	2.1	nt	nt	nt	11.5
CCOC(=O)[C@@]12CCC3=C1N(CCC3)C(=O)[C@H](CC(=O)NCCCCc1ccccc1)C2	nt	1.9	nt	nt	nt	15.0
COCCCNC(=S)NC1CC2CCC(C1)N2Cc1ccccc1 (stereo not drawn)	34.8*	-10.9	2.4	-7.0	-3.5	-5.1
COc1ccc(CN2CN3Cc4cc(OC)ccc4C3CS2(=O)=O)cc1 (stereo not drawn)	nt	-7.5	nt	nt	nt	-4.3
O=c1n(Cc2ccc(Cl)cc2)c2sc3c(c2c2ncnn12)CCCC3	23.0	2.0	57.2*	-12.1	2.8	5.3
CC1=C/C(=C(/c2cc(C)c(O)c(Br)c2)c2ccccc2S(=O)(=O)O)C=C(Br)C1=O	2.8	-124.7	60.4*	10.7	16.2	1.4
NC(=O)[C@@H]1CCCN1C(=O)[C@@H](Cc1ccccc1)NC(=O)[C@H]1O[C@@H](n2ccc(=O)[nH]c2=O)[C@H](O)[C@@H]1O	nt	-2.5	nt	nt	nt	7.1
COc1ccc(C(c2c(C)[nH]n(-c3ccccc3)c2=O)c2c(C)[nH]n(-c3ccccc3)c2=O)cc1OC	-0.6	-4.2	-7.2	-24.6	-2.5	84.2*
Oc1ccc(O)c2c1C1(Cl)C(Cl)=C(Cl)C2(Cl)C1(Cl)Cl	82.7*	4.8	-16.6	-10.9	nt	14.1
CN(C)c1ccc(C(C[N+](=O)[O-])c2c(N)n(C)c(=O)n(C)c2=O)c(F)c1C#N (stereo not drawn)	140.2*	-11.3	8.7	-15.3	-3.6	4.4
F[B-](F)(F)c1cc2cc(Br)ccc2s1	186.2*	nt	2.9	6.5	nt	nt
COc1cc(/C=N/NC(=Nc2ccc(C)cc2)c2nc3ccccc3s2)ccc1O	-0.6	4.1	-0.6	77.0*	8.2	7.9
CCCCCCCCN1C(=O)[C@@H](CC(=O)NCC2CCCCC2)C[C@@]2(C(=O)OC)C1=C[C@H](C(C)(C)C)O[C@@H]2C	nt	6.9	nt	nt	nt	5.1
O=C(NC1=N[C@@]2(C=C3CCCCC3n3c(=O)n(-c4ccccc4)c(=O)n32)[C@H](Cc2ccccc2)N1Cc1ccccc1)c1ccccc1 (stereo partly drawn)	nt	2.5	nt	nt	nt	10.1
c1nc(NCC2CC2)c2cc(-c3ccc4c(c3)OCO4)ccc2n1	nt	-7.0	nt	nt	nt	nt
O=C(N/N=C/c1sc2ccccc2c1O)c1ccccc1	-2.1	nt	-3.8	-34.3	17.2	nt
CCCCCCCCCCCCCC(=O)NO	264.3*	-3.9	-6.3	-2.7	nt	6.1
SMILES	PfHsp40 rescue	PrPC surface inh	Y pestis TopoI	PrP 5UTR inh	BJeLR viability	CCHFV vOTU inh
Cc1ccc(C)c(NC(=O)c2cccc3c2-c2ccccc2C3=O)c1	nt	-2.7	nt	nt	nt	2.4
C=CCn1c(-c2cc(-c3ccc(C)cc3)nc3ccccc23)n[nH]c1=S	413.8*	2.6	19.8	-39.1	2.3	8.0
CCCCN1CCN(C2=Nc3ccccc3Sc3ccccc32)CC1	nt	2.0	nt	nt	nt	6.9
N#CCc1c(C#N)c(N)nc(N2CCN(c3ccc(F)cc3)CC2)c1C#N	2.9	-7.7	-8.2	-13.1	7.0	2.8
Cc1ccc(-c2nnc3n2N=C(c2ccccc2Br)CS3)cc1	19.2	2.6	58.8*	1.3	-0.2	10.0
COc1ccc(C2=Nn3c(nnc3-c3ccccc3)SC2)cc1OC	-1.4	3.3	-2.8	-1.3	4.4	-6.5

Compound activity (PubChem BioAssay)
